According to PubChem BioAssay AID602288 (National Center for Advancing Translational Sciences (NCATS), 2012):
Records with an inconclusive call do not appear. A number with no mark means an inactive call. Active and inactive are the calls of the source. Calls follow the shape of the dose curve; as a rule, active = well fitted cell-killing curve with a large enough effect (not every such curve was filed as active); inconclusive = small, poorly fitted or top-dose-only effect, or another doubt; inactive = no such curve, though single readings can be large or run the other way.

Assay: qHTS Assay for Agonists of the Relaxin Receptor RXFP1: Cytotoxicity SAR
Conditions: HEK293-RXFP1 viability, ATPLite luminescence, 72 h; series mostly up to 78.1 µM; activity change, negative = cytotoxicity: at the top concentration
From the text: The relaxin hormone is involved in the variety of biological functions in normal tissues and diseases. The role of relaxin is well-established in female reproduction and parturition, mammary gland and endometrial development, maintenance of myometrial quiescence during pregnancy. Relaxin signaling through its G protein-coupled receptor (GPCR) RXFP1 results in ECM remodeling through regulation of collagen deposition, cell invasiveness, proliferation and overall tissue homeostasis. […] Recombinant human relaxin (rhRlx) is currently being tested in clinical trials as a protective agent in congestive heart failure, in treating severe preeclampsia, and as an anti-fibrotic agent in systemic sclerosis. In the primary screen, upon relaxin binding RXFP1 activation leads to the activation of adenylate cyclase (AC) via Gs. cAMP will activate PKA, which phosphorylates many signaling proteins. Thus, detection of cAMP increase is an easy and reliable indication of relaxin receptor activation. To screen for agonists of the relaxin receptor, a HEK293T cell line stably transfected with RXFP1 was used. RXFP1 activation was assayed by changes in cAMP levels as detected with a time-resolved fluorescence energy transfer (TR-FRET) cAMP detection kit. We conducted this followup assay to measure the effect of the lead candidates on cell health by measuring ATP levels (ATPLite). NIH Chemical Genomics Center [NCGC] NIH Molecular Libraries Probe Production Centers Network [MLPCN] MLPCN Grant: R03 MH085705-01A1 Assay Submitter (PI): Alexander Agoulnik
In this assay, the luciferase enzyme catalyzes the conversion of the added substrate D-luciferin to oxyluciferin and light with ATP. Thus, the emitted light is proportional to the ATP concentration. To evaluate the cytotoxic properties of the compounds, HEK293-RXFP1 cells were incubated with compounds for 72 h in growth media (DMEM 10% FBS, 1x Pen/Strep, 0.5 mg/mL G418) in 384-well format. After compound incubation, the levels of ATP in each well were measured with the addition of the ATPLite assay reagent.

SMILES | activity change, negative = cytotoxicity [%] | Potency
CSc1cccc(NC(=O)c2ccccc2NC(=O)C2CCCCC2)c1 | -31 | –
CCOc1ccccc1C(=O)Nc1ccncc1C(=O)Nc1cccc(S(=O)(=O)C(F)(F)F)c1 | – | 2.36 µM (active)
CCOc1ccccc1C(=O)Nc1ccccc1CNc1cccc(S(=O)(=O)C(F)(F)F)c1 | -26.1 | –
COc1ccccc1-c1ccccc1C(=O)Nc1cccc(C(F)(F)F)c1 | – | 23.6 µM (active)
CCCCOc1ccccc1C(=O)Nc1ccccc1C(=O)Nc1cccc(S(=O)(=O)C(F)(F)F)c1 | -59.1 | –
CCOc1ccccc1C(=O)Nc1ccccc1C(=O)Nc1cccc(C(F)(F)F)c1 | -13.9 | –
O=C(Nc1cccc(C(F)(F)F)c1)c1ccccc1NC(=O)c1ccccc1OC(F)(F)F | -38 | –
CC(C)Oc1ccccc1C(=O)Nc1ccccc1C(=O)Nc1cccc(S(=O)(=O)C(F)(F)F)c1 | – | 9.4 µM (active)
O=C(Nc1cccc(C(F)(F)F)c1)c1ccccc1NC(=O)C1CCCCCC1 | – | 5.93 µM (active)
COc1ccccc1C(=O)Nc1ccccc1C(=O)Nc1cccc(C(F)(F)F)c1 | -43.3 | –
COCCOc1ccccc1C(=O)Nc1ccccc1C(=O)Nc1cccc(C(F)(F)F)c1 | -53.3 | –
O=C(Nc1cccc(-c2ccccc2)c1)c1ccccc1NC(=O)C1CCCCC1 | – | 14.9 µM (active)
O=C(Nc1cccc([N+](=O)[O-])c1)c1ccccc1NC(=O)C1CCCCC1 | -31.8 | –
COc1ccccc1C(=O)N(C)c1ccccc1C(=O)N(C)c1cccc(C(F)(F)F)c1 | – | 59.3 µM (active)
CCOc1ccccc1S(=O)(=O)Nc1ccccc1C(=O)Nc1cccc(S(=O)(=O)C(F)(F)F)c1 | – | 5.93 µM (active)
CCCOc1ccccc1C(=O)Nc1ccccc1C(=O)Nc1cccc(S(=O)(=O)C(F)(F)F)c1 | – | 9.4 µM (active)
CCOc1ccccc1C(=O)NCCC(=O)Nc1cccc(S(=O)(=O)C(F)(F)F)c1 | -65.1 | –
COCCNc1ccccc1C(=O)Nc1cccc(C(F)(F)F)c1 | – | 29.7 µM (active)
Cc1ccccc1C(=O)Nc1ccccc1C(=O)Nc1cccc(C(F)(F)F)c1 | -69.3 | –
O=C(Nc1cccc(C(F)(F)F)c1)c1ccccc1NC(=O)C1CCCC1 | -68.8 | –

SMILES | activity change, negative = cytotoxicity [%] | Potency
O=C(Nc1cccc(-c2cccc(C(F)(F)F)c2)c1)c1ccccc1NC(=O)C1CCCCC1 | – | 23.6 µM (active)
O=C(Nc1cccc(SC(F)(F)F)c1)c1ccccc1NC(=O)C1CCCCC1 | -42.9 | –
CCC(CC)C(=O)Nc1ccccc1C(=O)Nc1cccc(C(F)(F)F)c1 | – | 9.4 µM (active)
O=C(Nc1cccc(S(=O)(=O)C(F)(F)F)c1)c1ccccc1NC(=O)C1CCCCC1 | – | 14.9 µM (active)
CCOc1ccccc1C(=O)Nc1cnccc1C(=O)Nc1cccc(S(=O)(=O)C(F)(F)F)c1 | – | 23.6 µM (active)
O=C(Cc1ccccc1)Nc1ccccc1C(=O)Nc1cccc(C(F)(F)F)c1 | – | 47.1 µM (active)
O=C(Nc1ccccc1C(=O)Nc1cccc(C(F)(F)F)c1)c1cccnc1 | -17.2 | –
CCOc1ccccc1C(=O)Nc1ncccc1C(=O)Nc1cccc(S(=O)(=O)C(F)(F)F)c1 | – | 18.8 µM (active)
COc1ccccc1CNc1ccccc1C(=O)Nc1cccc(C(F)(F)F)c1 | – | 23.6 µM (active)
O=C(Nc1cccc(C(F)(F)F)c1)c1ccccc1NC(=O)C1CC1 | -17.1 | –
O=C(Nc1cccc(C(F)(F)F)c1)c1ccccc1NC(=O)C1CCCCC1 | – | 18.8 µM (active)
O=C(Nc1cccc(Br)c1)c1ccccc1NC(=O)C1CCCCC1 | -27.7 | –
COc1ccccc1Nc1ccccc1C(=O)Nc1cccc(C(F)(F)F)c1 | – | 23.6 µM (active)
Cc1cccc(NC(=O)c2ccccc2NC(=O)C2CCCCC2)c1 | – | 23.6 µM (active)
CN(C)CCOc1ccccc1C(=O)Nc1ccccc1C(=O)Nc1cccc(C(F)(F)F)c1 | -98.1 | –
O=C(Nc1ccccc1C(=O)Nc1cccc(C(F)(F)F)c1)c1ccccc1Cl | – | 11.8 µM (active)
O=C(Nc1cccc(-c2ccccc2C(F)(F)F)c1)c1ccccc1NC(=O)C1CCCCC1 | -39.7 | –
CCOc1ccccc1-c1nc2c(C(=O)Nc3cccc(S(=O)(=O)C(F)(F)F)c3)cccc2[nH]1 | 3.81 | –
COc1ccccc1C(=O)Nc1ccccc1C(=O)N(C)c1cccc(C(F)(F)F)c1 | – | 29.7 µM (active)
O=C(Nc1ccc(C(F)(F)F)cc1)c1ccccc1NC(=O)C1CCCCC1 | – | 11.8 µM (active)
